Results as given in PubChem BioAssay (EPA / NIEHS).
Several values for one entry are separate records, joined by “and”; a condition that tells them apart may be missing. Identical values can stand only once. Some structures have more than one record in an assay (separate samples or runs), and their calls can disagree. Activity calls are given as the source filed them. The calls were made as follows: active = hit-call score of the fitted dose curve at least 0.9, where 1 is the maximum; inactive = score below 0.9.

test: CCTE_Shafer_MEA_dev_interburst_interval_mean: CCTE's Neural Network Formation Assay for Mean Interburst Interval, Shafer Lab (AID 2284046)
Protocol: CCTE_Shafer_MEA_dev assay is conducted using Axion Biosystems 48 well microelectrode array (MEA) plates and Maestro recording system. Each well of the MEA plate contains a grid of 16 microelectrodes embedded in the culture surface. Electrically active cells, such as neurons, can be cultured over the electrodes, and electrical activity in these cells can be recorded extracellularly. The spontaneous firing of neurons is captured from each electrode on a microsecond timescale providing both temporally and spatially precise data. […] The CCTE_Shafer_MEA_dev assay uses primary cultures of rat cortical neurons. Recordings are made on days post-plating 5, 7, 9 and 12. As these cultures mature over time, neural networks develop functional activity and form cohesive networks in which electrical activity can be highly coordinated. CCTE_Shafer_MEA_dev_interburst_interval_mean is 1 of 19 assay components of the CCTE_Shafer_MEA_dev assay. It measures the average time interval between consecutive single-electrode bursts (temporally-clustered groups of action potential firing) during a recording in a microelectrode array (MEA) using Axion Biosystems Maestro 768 channel amplifier with the AxIS adaptive spike detector. The mean inter-burst interval is averaged across the actively bursting electrodes to report a well-mean value. To collapse across multiple recordings made on days post-plating 5, 7, 9 and 12, the trapezoidal area-under-the-curve of the component is calculated.Data from the assay component CCTE_Shafer_MEA_dev_interburst_interval_mean was analyzed into 1 assay endpoint. This assay endpoint, CCTE_Shafer_MEA_dev_interburst_interval_mean, was analyzed in the negative analysis fitting direction relative to DMSO as the negative control and baseline of activity. Using a type of functional reporter, gain or loss-of-signal activity can be used to understand electrical activity.
On the day prior to culture, each well was coated thoroughly with 150 uL of 0.05% polyethyleneimine (PEI, Sigma Cat P3143) in 50 mM HEPES (Sigma Cat H7523) at a pH of 8. The plate was incubated at 37C for one hour. PEI was rinsed out with 500 uL of sterile water three times. Plates were stored at 4C until the day of culture. This culture was plated at a seeding density of 1.5 x 10^5 cells/well on a 48-well MEA plate, prepared as described above. Cells were administered via a 25 uL media/laminin ([…]; Sigma Cat L2020-1MG) drop directly onto the microelectrode array, as adding the cells with the laminin results in better attachment than pre-coating with laminin. After 2 hours, an additional 475 uL of cortical media was added and the cells returned to the incubator. Exposure starts at day 0 of plating and is continued over twelve days of network development until the experiment is terminated. Cells are fed with fresh medium on DIV 5 and 9, following the recordings on those days. The entire volume of media in the well is exchanged and any vehicle or compound treatment is renewed. Complete details are found in OP-NHEERL/ISTD/SBB/TJS/2015-03-r0 (available on request, email shafer.tim@epa.gov). Measurement of the electrical activity is non-invasive, and recordings can be made from the same plate over multiple different days of the culture. In cortical neurons, this allows for the measurement of extracellular action potentials over the period during which networks form in the MEA plate.

**Q.** With `CC[C@H](C)[C@H]1O[C@]2(C=C[C@@H]1C)C[C@@H]1C[C@@H](C/C=C(\C)[C@@H](O[C@H]3C[C@H](OC)[C@@H](O[C@H]4C[C@H](OC)[C@@H](O)[C@H](C)O4)[C@H](C)O3)[C@@H](C)/C=C/C=C3\CO[C@@H]4[C@H](O)C(C)=C[C@@H](C(=O)O1)[C@]34O)O2` (tested in a mixture with another compound) as the compound, how does the AC50 read?
**A.** Its AC50 is 12.2 nM (active) and 2.7 nM (active).

**Q.** Which outcome does the source give for `O=C(O)COc1ccc(Cl)cc1Cl` here?
**A.** Its outcome is “inactive”.

**Q.** For `Oc1cc(Cl)ccc1Oc1ccc(Cl)cc1Cl`, which AC50 is on record?
**A.** Its AC50 is 15.6 µM (active).

**Q.** Which AC50 does the source give for `CC1(c2ccc(Oc3ccccc3)cc2)OC(=O)N(Nc2ccccc2)C1=O` (stereo unspecified) here?
**A.** Its AC50 is 4.55 µM (active).

**Q.** For `CC1(C)C(C=C(Cl)Cl)C1C(=O)OC(C#N)c1ccc(F)c(Oc2ccccc2)c1` (stereo unspecified), which AC50 is on record?
**A.** Its AC50 is 49.9 µM (active) and 21 µM (active).

**Q.** What about the outcome of the same compound?
**A.** Its outcome is “inactive”.

**Q.** Which outcome does the source give for `COP(=S)(OC)Oc1ccc([N+](=O)[O-])cc1` here?
**A.** The outcome was “inactive”.

**Q.** With `O=S(=O)(O)C(F)(F)C(F)(F)C(F)(F)C(F)(F)C(F)(F)C(F)(F)C(F)(F)C(F)(F)F` as the compound, how does the outcome read?
**A.** The outcome was “inactive”.

**Q.** With `CNC(=O)CSP(=S)(OC)OC` as the compound, how does the outcome read?
**A.** The outcome was “inactive”.

**Q.** For `O=C(O)C(F)(F)C(F)(F)C(F)(F)C(F)(F)C(F)(F)C(F)(F)C(F)(F)F`, which outcome is on record?
**A.** The outcome was “inactive”.

**Q.** For `CC(C)N(C(=O)COc1nnc(C(F)(F)F)s1)c1ccc(F)cc1`, which outcome is on record?
**A.** The outcome was “inactive”.

**Q.** With `O=[N+]([O-])/N=C1\NCCN1Cc1ccc(Cl)nc1` as the compound, how does the outcome read?
**A.** Its outcome is “inactive”.

**Q.** For `O=S1OCC2C(CO1)C1(Cl)C(Cl)=C(Cl)C2(Cl)C1(Cl)Cl` (stereo unspecified), which outcome is on record?
**A.** The outcome was “inactive”.

**Q.** With `COP(=O)(OC)OC=C(Cl)Cl` as the compound, how does the outcome read?
**A.** The outcome was “inactive”.

**Q.** And the AC50?
**A.** The AC50 was 2.02 µM (active).

**Q.** Which outcome does the source give for `CCC(C)(C)C(=O)OC1=C(c2ccc(Cl)cc2Cl)C(=O)OC12CCCCC2` here?
**A.** The outcome was “inactive”.
